Screening results from PubChem BioAssay.
Only some compounds are listed: those with a hit (about 3.1% of all), similar ones and a draw of the others.
Tau fibril ThT: qHTS for Inhibitors of Tau Fibril Formation, Thioflavin T Binding; Potency, µM (series often up to 57.4 µM), for the others: at the top dose activity, negative = inhibition, actives largely listed as inhibitors; Microtubule-associated protein tau (Homo sapiens), P10636; recombinant tau K18 P301L, heparin-induced fibrillization, ThT fluorescence; 270,000 tested, 2.1% active; also: nearly all actives have a fitted effect of over 55% in size
Target sequence (P10636 561-689 P618L limits assumed): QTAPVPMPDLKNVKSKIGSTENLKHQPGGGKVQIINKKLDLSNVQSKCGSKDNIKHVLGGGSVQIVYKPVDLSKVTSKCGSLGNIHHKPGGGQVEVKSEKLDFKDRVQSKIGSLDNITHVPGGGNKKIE
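K18 P301L tau (15 uM + 0.24 uM Alexa 594-tagged), heparin 20 uM, NaOAc pH 7, 6 h 37 C; ThT 30 uM, 1 h RT, ex 450/em 510 nm.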
Tau FP inhib: qHTS for Inhibitors of Tau Fibril Formation, Fluorescence Polarization. Microtubule-associated protein tau (Homo sapiens), P10636. K18 P301L tau heparin fibrillization, Alexa594 FP, 6 h. Potency, µM (titrated, usually from 57.7 µM), for the others: top-dose activity, negative = inhibition, most hits filed as inhibitors. 280,000 tested, 0.39% active. AID 1468, 2008; also: nearly all actives have a fitted effect of over 55% in size
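Human tau K18 […] P301L fragment, 15 uM unlabeled plus 0.24 uM Alexa 594-labeled tau (final), with compound and 20 uM heparin in 100 mM sodium acetate pH 7; 6 hr at 37 C, then Alexa 594 FP read.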
Tau fluor cs: Counterscreen qHTS for Inhibitors of Tau Fibril Formation, Fluorescence Polarization. tau K18 P301L (four-repeat tau fragment) Alexa594 fluorescence, heparin fibrillization. 280,000 tested, 0.93% active. Potency, µM (doses to about 57.7 µM), for inactives: at the top dose activity change, negative = decrease. AID 1463, 2008; also: nearly all actives have a fitted effect of over 55% in size
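Human K18 P301L tau (15 uM unlabeled plus 0.24 uM Alexa 594-labeled, final) in 100 mM sodium acetate pH 7 was mixed with compound and 20 uM heparin and incubated 6 hr at 37 C.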
TexasRed fluor: Total Fluorescence Counterscreen for Inhibitors of the Interaction of Thyroid Hormone Receptor and Steroid Receptor Coregulator 2; TRb/SRC2 Texas Red total fluorescence interference; Potency, µM (titrated, usually from 106 µM), inactives show at the highest dose fluorescence change, negative = quenching; 280,000 tested, 0.29% active; active = well fitted curve in either direction with a large enough effect; inconclusive = small, poorly fitted or top-dose-only effect
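Human TRβ ligand-binding domain (0.6 uM) and Texas Red SRC2 peptide (20 nM) in Tris buffer with 1 uM T3 and 5% DMSO were incubated with pinned compound for 5 hr at ambient temperature. Total fluorescence was computed as S + 2P (555/632 nm).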
TRb SRC2 PPI: qHTS for Inhibitors of the Interaction of Thyroid Hormone Receptor and Steroid Receptor Coregulator 2 | Thyroid hormone receptor beta (Homo sapiens), P10828 | TRbeta-SRC2 peptide binding, fluorescence polarization; receptor liganded with 1 µM T3 | Potency, µM (top dose mostly 106 µM), for inactives: top-dose activity change, negative = inhibition, hits mostly inhibitors | 280,000 tested, 0.065% active;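 also: plate controls were bound peptide for no effect and peptide without receptor for full effect; nearly all actives have a fitted effect of over 50% in size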
Target sequence (P10828 whole entry, looked up): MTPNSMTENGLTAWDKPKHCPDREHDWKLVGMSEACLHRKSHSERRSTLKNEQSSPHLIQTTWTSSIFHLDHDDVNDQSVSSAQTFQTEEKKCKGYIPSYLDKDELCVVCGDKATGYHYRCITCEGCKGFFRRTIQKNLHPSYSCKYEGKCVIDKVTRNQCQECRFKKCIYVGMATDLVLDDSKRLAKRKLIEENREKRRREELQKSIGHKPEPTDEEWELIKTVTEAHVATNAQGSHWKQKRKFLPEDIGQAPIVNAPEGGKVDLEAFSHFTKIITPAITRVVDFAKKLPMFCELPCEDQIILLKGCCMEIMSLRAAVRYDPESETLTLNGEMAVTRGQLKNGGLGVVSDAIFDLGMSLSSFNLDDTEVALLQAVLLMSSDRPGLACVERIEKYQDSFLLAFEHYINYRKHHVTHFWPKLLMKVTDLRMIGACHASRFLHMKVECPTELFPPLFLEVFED
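Read-out is fluorescence polarization (555 nm excitation, 632 nm emission) of a Texas Red SRC2 coactivator peptide; loss of signal reflects blocked binding to human TRb ligand-binding domain in the presence of 1 uM T3.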
Active calls of the source: *; ? = inconclusive; nt = no result shown; [ ] = dose if it differs, or a comment. Unless noted, calls follow the shape of the dose curve; as a rule, active = well fitted curve in the direction sought with a large enough effect; inconclusive = small, poorly fitted or top-dose-only effect, or another doubt; inactive = no such curve, though single readings can be large; an effect the other way counts as inactive or inconclusive. Unless noted, % is scaled to controls: 0 for no effect and ±100 for the full control effect; potency is read from the fitted curve at half-maximal effect.

SMILES | Tau fibril ThT | Tau FP inhib | Tau fluor cs | TexasRed fluor | TRb SRC2 PPI
COc1cc(/C=C2\SC(=O)N(c3ccccc3Cl)C2=O)cc([N+](=O)[O-])c1O | 4µM* | -11% | 16µM*[quencher] | -10% | 6%
CCOc1ccc(NC(=S)NNC(=S)Nc2cccc(C(F)(F)F)c2)cc1 | 32µM* | ? | 28µM*[quencher] | -4% | 2%
COc1ccccc1NCCC(=O)OCC(=O)NC1CC1 | 6% | 1% | 4% | 3.5µM*[quencher] | ?
O=[N+]([O-])c1ccc(/C=N/n2cnc3ccccc32)s1 | 14µM* | -12% | 25µM*[quencher] | -2% | 6%
Cc1ccccc1NC(=O)c1ccc(Cl)c(S(=O)(=O)N2CCCCCC2)c1 | -3% | -3% | -15% | 0.79µM*[quencher] | ?
CCc1ccc(-c2nc3cc(NC(=O)c4cc5ccccc5cc4OC)ccc3o2)cc1 | 2% | 6% | -4% | -15% | 3%
Cc1nc(NC(=O)c2ccccc2)sc1-c1csc(N)n1 | 13µM* | -3% | ? | -7% | 6%
COc1cc(CNCCCSc2nnnn2C)cc(Br)c1OC | -4% | 2% | -5% | -10% | -2%
Cc1ccc(NNS(=O)(=O)c2ccc(C)cc2)cc1 | 20µM* | ? | -16% | -1% | 0%
CN(CC(=O)Nc1cccc(C(F)(F)F)c1)S(=O)(=O)c1ccc2[nH]c3c(c2c1)CCCC3 | -8% | ? | 25µM*[quencher] | 2% | 3%
CCCCNC(=O)CC1Nc2cc(C)c(C)cc2NC1=O (configuration not stated) | ? | -2% | -3% | -4% | 7%
CN(C)/N=C/c1c(O)ccc2ccccc12 | ? | 8% | ? | -1% | -3%
N#Cc1nc(/C=C/c2ccc(F)cc2)oc1N1CCCCC1 | ? | 0% | ? | -2% | -8%
O=C(Cc1ccccc1)Nc1sc2c(c1C(=O)Nc1ccccc1)CCCCC2 | -3% | -11% | -9% | ? | -8%
Nc1cnc(Nc2ccc(Br)cc2)nc1N | ? | 1% | ? | -3% | 2%
O=C(COc1ccccc1)NNc1c2ccccc2nc2ccccc12 | 5% | -1% | 3% | -2% | 3%
CCOC(=O)C1=C(C)OC(N)=C(C#N)C1c1cc(OC)c2c(c1)OCO2 (configuration not stated) | -16% | 0% | -9% | 2% | 0%
C[C@@H]1/C=C\CC(=O)OC[C@H](C)C(=O)N[C@@H](C)C(=O)OC1 | -6%[11.5 µM] | -3%[11.6 µM] | -7%[11.6 µM] | 0%[11.2 µM] | 5%[11.2 µM]
Nc1nc(Nc2cccc(C(F)(F)F)c2)sc1C(=O)c1ccccc1 | -9% | 5% | ? | -4% | 8%
CCOC(=O)CC1=CC(C)(CC(=O)OCC)C(C#N)(C#N)C(N)=C1C#N (configuration not stated) | 28µM* | ? | -26% | -2% | 11%
O=C(Nc1nc(-c2ccccc2)cs1)c1cccc([N+](=O)[O-])c1 | ? | 14% | 16µM*[quencher] | -4% | -5%
COc1cc2c(C#N)c(N3CCc4ccccc4C3)nc(N)c2c(N)n1 | ? | 1% | 14µM*[quencher] | -1% | -3%
Cc1ccc(C)c(N2CCN(S(=O)(=O)c3ccc(-c4cc(C(F)(F)F)on4)s3)CC2)c1 | 0% | -23% | -8% | -1% | -4%
O=C(Nc1ccc([N+](=O)[O-])cc1)Nc1ccc2[nH]c(=O)[nH]c2c1 | 8.9µM* | 23% | 8.9µM*[quencher] | -35% | 41%
COc1cc(OC)c(N(C)S(=O)(=O)c2cccc(C(=O)OCC(=O)c3c[nH]c4ccccc34)c2)cc1Cl | 10% | 13µM* | ? | 3% | -4%
SMILES | Tau fibril ThT | Tau FP inhib | Tau fluor cs | TexasRed fluor | TRb SRC2 PPI
Cc1ccc(Nc2nc(CSc3nnnn3-c3ccccc3)cs2)cc1 | ? | 13% | 11µM*[quencher] | 0% | -2%
Cc1ccc(S(=O)(=O)N2CCC(NC(=O)c3cccc(C)c3)CC2)cc1 | -1% | 3% | -6% | 2% | 2%
C/C(=N\Nc1cccc2cccnc12)c1ccc(N)cc1 | 25µM* | ? | ? | -7% | -1%
NS(=O)(=O)c1ccc(N/N=C2/CCCc3ccccc32)c([N+](=O)[O-])c1 | 7% | -4% | 2% | 1% | 3%
Cc1ccc(C=Nc2ccc(N(C)C)cc2)o1 | 10µM* | 25µM* | ? | 18% | ?
CC(=O)NN1C(=O)/C(=C\c2ccccc2)SC1=S | -9% | -8% | -12% | -2% | -1%
CCc1ccccc1NC(=O)C(=O)NCCc1sc(-c2cccc(C)c2)nc1C | -15% | -1% | -2% | -3% | 2%
CCOC(=O)N1CCc2c(sc(NCc3ccc(OC)c(Br)c3)c2C(=O)Nc2cc(OC)ccc2OC)C1 | 14µM* | -2% | ? | -4% | -3%
CCOc1cc(Br)c(Br)c(C=Nc2ccc(NC(C)=O)cc2)c1O | 6.3µM* | -3% | -12% | 1% | -4%
Cc1ccsc1/C=C1/C(=O)NN(c2ccccc2)C1=O | ? | 8% | -29% | -4% | 0%
O=C(c1coc2ccc(O)cc12)C1CC1 | -11% | 12% | -4% | 0% | 3%
CC(=O)Nc1ccc(N=Cc2c(O)c(C(=O)Nc3ccccc3)cc3ccccc23)cc1 | 13µM* | ? | -26% | 0% | -5%
COc1cc(NC(=O)Nc2cccc(-c3noc(C)n3)c2)cc(OC)c1OC | ? | 17% | 13µM*[quencher] | -3% | 2%
COc1ccc(-c2[nH]c(-c3ccc(F)cc3)nc2SCC(=O)NC2CCCC2)cc1 | 8% | 5% | -3% | -2% | 2%
Cc1nc2nc(SCC(=O)NCCc3ccc(Cl)cc3)nn2c(C)c1Cc1c(F)cccc1Cl | -17% | 17% | -10% | -4% | -5%
Cc1cccc(NC(=O)CSc2nnc(-c3ccco3)c(-c3ccco3)n2)c1C | 7.9µM* | 13µM* | ? | ? | -12%
O=C(NCCc1ccccc1)c1ccc2nc(-c3ccco3)c(-c3ccco3)nc2c1 | 7.1µM* | ? | ? | 28µM*[quencher] | 9%
CC(C)(C)OC(=O)[C@H](Cc1ccccc1)NC(=O)c1nc[nH]c1C(=O)NCc1ccccc1 | 4% | ? | ? | -1% | 5%
CCCCSc1nnc2c(n1)OC(c1ccc(Br)s1)Nc1ccccc1-2 (configuration not stated) | ? | -1% | -13% | -2% | -2%
O=C(Nc1ccc(Br)c2cccnc12)c1cccc2ccccc12 | -5% | -17% | -17% | 0% | 9%
